The values below come from PubChem BioAssay.

Structures are written as SMILES. Activity calls are given as the source filed them.

For test [1], the system named is Plasmodium falciparum Sir2 (PF13_0152, Sir2A). Nature of the test: Plasmodium falciparum Sir2A binding compounds – biochemical, small-molecule microarray, 635 nm fluorescence, primary screen (AID 1098).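 Note: score merges spot fluorescence intensity with its signal-to-noise ratio.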 As to conditions: fluorescence 635 nm, higher = more signal.
Test [2] in a line: probe aDKK1 binding to arrayed compounds – biochemical, biotinylated probe, 635/667 nm fluorescence, primary screen (AID 1099).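 Note: score merges 667nm spot fluorescence with signal to noise across triplicate slides.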 Particulars: small-molecule microarray, higher = more signal.
The nature of test [3]: probe aCHRDL2 binding to arrayed compounds – biochemical, biotinylated probe, 635/667 nm fluorescence, primary screen (AID 1100). As to conditions: small-molecule microarray, higher = more signal.
Test [4] can be described thus: change in splice reporter luminescence, either direction, cell-based, HEK293, spliceosome inhibition project, primary screen (AID 1101).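 Note: HEK293 cells carrying a splicing-competent luciferase reporter gene; test concentration not given here.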 Particulars: HEK293 splicing luciferase reporter, 24 h, higher = more signal, called active from +8 up or from −8 down. For orientation: In a reporter assay the amount or activity of a reporter protein is the signal.
In test [5] the target is Fibroblast growth factor 10 (Homo sapiens) (UniProt O15520). Nature of the test: compounds binding fibroblast growth factor 10 – biochemical, small-molecule microarray, 635 nm fluorescence, primary screen (AID 1102). As to conditions: FGF10 binding, fluorescence 635 nm, higher = more signal.
Test [6] has as its system glycogen synthase kinase-3 (GSK3A per assay name; protocol says GSK3B). Description: compounds binding glycogen synthase kinase-3 – biochemical, small-molecule microarray, 635 nm fluorescence, GSK3A, primary screen (AID 1103). Note: the record names both GSK3A and GSK3B. Particulars: fluorescence 635 nm, higher = more signal.
Test [7] addresses Epidermal growth factor receptor (Homo sapiens) (UniProt P00533). Description: compounds binding epidermal growth factor receptor – biochemical, small-molecule microarray, 635 nm fluorescence, primary screen (AID 1104).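 Note: score merges 667 nm emission intensity with spot signal to noise over triplicate slides.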 As to conditions: EGFR binding, higher = more signal.
The target of test [8] is Follistatin-related protein 3 (Homo sapiens) (UniProt O95633). Description: compounds binding follistatin-related protein 3 – biochemical, small-molecule microarray, 635 nm fluorescence, primary screen (AID 1105).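 Note: score merges emission near 667 nm and signal to noise per printed spot across three slides.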 As to conditions: FSTL3 binding, higher = more signal.
Test [9] concerns the target Dickkopf-related protein 1 (Homo sapiens) (UniProt O94907). Nature of the test: small molecules binding DKK1 protein – biochemical, small-molecule microarray, 635 nm fluorescence scan, primary screen (AID 1106).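 Note: score merges emission near 667 nm with signal to noise over three replicate slides.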 As to conditions: higher = more signal.
Test [10] has as its system Inhibin beta A chain (activin A). Nature of the test: small molecules binding activin A – biochemical, small-molecule microarray, 635 nm fluorescence scan, primary screen (AID 1107).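 Note: mouse activin A protein probed at 4.33 µg/mL on printed slides; score merges bound-protein fluorescence near 667 nm with spot signal-to-noise.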 Particulars: INHBA, higher = more signal.
Test [11] has as its system Human papillomavirus type 1a protein E7 (residues 44-93). Description: small molecules binding HPV E7 44-93 – biochemical, small-molecule microarray, residues 44-93, 635 nm fluorescence, primary screen (AID 1108).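 Note: E7 fragment applied at 1 µg/mL in TBST for 1 h at 4 C; score combines spot fluorescence with its signal to noise ratio.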 As to conditions: fluorescence 635 nm, higher = more signal.
The nature of test [12]: hepatitis C replication reporter changes, two-sided – Huh7 cells, luciferase reporter, HCV replication inhibitor project, primary screen (AID 1109).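 Note: huh7 hepatoma cells harbouring a luciferase neomycin HCV replicon reporter; luciferase luminescence as measure of HCV replicon replication; test concentration not given here.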 As to conditions: Huh7 HCV replicon luciferase reporter, 48 h; higher = more signal.
Test [13] deals with Left-right determination factor 2 (Homo sapiens) (UniProt O00292). Nature of the test: small molecules binding LEFTY2 protein – biochemical, small-molecule microarray, 635 nm fluorescence scan, primary screen (AID 1110). As to conditions: higher = more signal.
Test [14] has as its target Calmodulin-1 (Homo sapiens) (UniProt P0DP23). Nature of the test: small molecules binding calmodulin-1 with EGTA – biochemical, small-molecule microarray, Cy5-labelled CALM1, profiling panel (AID 1111).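 Note: labelled calmodulin applied in Tris saline Tween buffer holding calcium plus EGTA and DTT.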 Particulars: Cy5-CALM1 binding fluorescence, higher = more signal.
For test [15] the target is unchanged. Description: small molecules binding Ca-loaded calmodulin-1 – biochemical, small-molecule microarray, Cy5-labelled CALM1, plus calcium, artefact control for SMM control-protein annotation, profiling panel (AID 1112).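 Note: score merges spot fluorescence with signal to noise from triplicate slides.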 Particulars: Cy5-CALM1 binding fluorescence, higher = more signal.
Test [16] is described as follows: probe aWnt5a binding to arrayed compounds – biochemical, biotinylated probe, 635/667 nm fluorescence, primary screen (AID 1113).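 Note: score merges 667 nm fluorescence intensity with signal-to-noise per printed feature.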 As to conditions: small-molecule microarray, higher = more signal.
Test [17] is described as follows: probe aShh binding to arrayed compounds – biochemical, biotinylated probe, 635/667 nm fluorescence, primary screen (AID 1114).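 Note: probe is biotin-labelled aShh protein from a stem cell growth factor screen; measures binding of labelled protein to compounds printed on the slide; score merges feature fluorescence at 667 nm with signal-to-noise.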 As to conditions: small-molecule microarray, higher = more signal.
A short description of test [18]: probe aNog binding to arrayed compounds – biochemical, biotinylated probe, 635/667 nm fluorescence, primary screen (AID 1115).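 Note: probe is biotinylated aNog protein used at 0.15 µg/mL for 1 h at 4 C; z-score combines 667 nm fluorescence of each spot with its signal to noise.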 As to conditions: small-molecule microarray, higher = more signal.
For test [19], the target named is Torsin-1A-interacting protein 1 (Homo sapiens) (UniProt Q5JTV8). Description: compound microarray binding of lysate hLAP1 – cell lysate, small-molecule microarray, COS7 lysate, 635/667 nm fluorescence, primary screen (AID 1116). Particulars: 635 nm fluorescence, higher = more signal.
Test [20] concerns the target Alpha-bungarotoxin (Bungarus multicinctus) (UniProt P60615). Description: compounds binding labelled alpha-BTX control protein – biochemical, small-molecule microarray, Alexa647 label, 635/667 nm fluorescence, artefact control for SMM control protein annotation, profiling panel (AID 1117). Particulars: alpha-BTX-A647 binding fluorescence, higher = more signal.

Chain of Epidermal growth factor receptor (Homo sapiens) (P00533 whole entry, looked up): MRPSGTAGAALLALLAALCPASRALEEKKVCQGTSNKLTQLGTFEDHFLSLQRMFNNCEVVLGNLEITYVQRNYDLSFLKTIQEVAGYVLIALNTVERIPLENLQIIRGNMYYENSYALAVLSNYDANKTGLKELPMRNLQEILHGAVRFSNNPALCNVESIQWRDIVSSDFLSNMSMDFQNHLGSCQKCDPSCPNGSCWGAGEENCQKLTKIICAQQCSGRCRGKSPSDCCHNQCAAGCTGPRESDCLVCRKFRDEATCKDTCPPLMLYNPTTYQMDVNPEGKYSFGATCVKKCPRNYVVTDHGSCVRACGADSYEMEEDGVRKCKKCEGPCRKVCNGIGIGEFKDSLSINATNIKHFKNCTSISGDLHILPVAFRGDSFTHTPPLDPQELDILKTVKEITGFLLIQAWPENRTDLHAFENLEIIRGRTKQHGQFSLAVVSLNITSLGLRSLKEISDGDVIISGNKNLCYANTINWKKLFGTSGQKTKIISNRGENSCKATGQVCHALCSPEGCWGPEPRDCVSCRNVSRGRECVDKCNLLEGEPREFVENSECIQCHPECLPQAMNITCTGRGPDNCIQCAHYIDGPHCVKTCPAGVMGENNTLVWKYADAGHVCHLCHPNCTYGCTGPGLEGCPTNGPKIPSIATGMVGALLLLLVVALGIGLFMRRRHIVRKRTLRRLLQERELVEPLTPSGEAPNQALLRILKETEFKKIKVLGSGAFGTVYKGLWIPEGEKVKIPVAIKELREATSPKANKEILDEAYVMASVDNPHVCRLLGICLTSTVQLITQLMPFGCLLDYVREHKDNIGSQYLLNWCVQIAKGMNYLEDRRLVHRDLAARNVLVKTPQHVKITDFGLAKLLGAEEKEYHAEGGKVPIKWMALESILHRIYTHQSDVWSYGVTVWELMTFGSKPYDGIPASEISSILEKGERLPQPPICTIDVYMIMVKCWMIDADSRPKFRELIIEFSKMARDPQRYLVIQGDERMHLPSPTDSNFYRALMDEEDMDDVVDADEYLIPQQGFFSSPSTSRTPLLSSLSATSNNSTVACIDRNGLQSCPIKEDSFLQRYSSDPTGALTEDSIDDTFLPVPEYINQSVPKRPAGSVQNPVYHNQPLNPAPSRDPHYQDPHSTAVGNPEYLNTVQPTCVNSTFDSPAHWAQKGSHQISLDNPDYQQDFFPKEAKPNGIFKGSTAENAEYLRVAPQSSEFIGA
Chain of Follistatin-related protein 3 (Homo sapiens) (O95633 whole entry, looked up): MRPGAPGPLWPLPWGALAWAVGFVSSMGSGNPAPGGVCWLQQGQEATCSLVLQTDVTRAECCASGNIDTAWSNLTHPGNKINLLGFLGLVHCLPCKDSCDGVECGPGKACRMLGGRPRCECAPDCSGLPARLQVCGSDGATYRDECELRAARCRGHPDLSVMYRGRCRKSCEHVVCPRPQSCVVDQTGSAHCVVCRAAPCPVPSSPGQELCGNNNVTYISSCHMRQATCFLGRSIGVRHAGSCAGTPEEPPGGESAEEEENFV
Chain of Left-right determination factor 2 (Homo sapiens) (O00292 whole entry, looked up): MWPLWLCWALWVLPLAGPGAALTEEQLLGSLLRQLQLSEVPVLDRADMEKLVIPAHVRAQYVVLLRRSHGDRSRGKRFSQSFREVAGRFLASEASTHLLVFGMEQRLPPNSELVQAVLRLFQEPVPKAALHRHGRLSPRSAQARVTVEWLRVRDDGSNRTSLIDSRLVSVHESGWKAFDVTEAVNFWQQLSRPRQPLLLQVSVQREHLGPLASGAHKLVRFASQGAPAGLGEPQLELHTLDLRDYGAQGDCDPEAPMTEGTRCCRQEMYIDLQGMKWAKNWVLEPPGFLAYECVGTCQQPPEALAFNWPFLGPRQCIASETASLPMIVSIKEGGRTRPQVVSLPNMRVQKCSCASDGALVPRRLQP
Chain of Dickkopf-related protein 1 (Homo sapiens) (O94907 whole entry, looked up): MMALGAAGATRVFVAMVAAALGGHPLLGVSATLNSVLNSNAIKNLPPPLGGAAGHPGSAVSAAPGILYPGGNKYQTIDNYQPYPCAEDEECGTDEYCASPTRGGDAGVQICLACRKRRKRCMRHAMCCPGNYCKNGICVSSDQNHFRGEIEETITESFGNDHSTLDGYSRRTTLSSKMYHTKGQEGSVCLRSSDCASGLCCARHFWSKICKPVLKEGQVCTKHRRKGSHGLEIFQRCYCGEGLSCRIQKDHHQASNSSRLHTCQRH
Chain of Torsin-1A-interacting protein 1 (Homo sapiens) (Q5JTV8 whole entry, looked up): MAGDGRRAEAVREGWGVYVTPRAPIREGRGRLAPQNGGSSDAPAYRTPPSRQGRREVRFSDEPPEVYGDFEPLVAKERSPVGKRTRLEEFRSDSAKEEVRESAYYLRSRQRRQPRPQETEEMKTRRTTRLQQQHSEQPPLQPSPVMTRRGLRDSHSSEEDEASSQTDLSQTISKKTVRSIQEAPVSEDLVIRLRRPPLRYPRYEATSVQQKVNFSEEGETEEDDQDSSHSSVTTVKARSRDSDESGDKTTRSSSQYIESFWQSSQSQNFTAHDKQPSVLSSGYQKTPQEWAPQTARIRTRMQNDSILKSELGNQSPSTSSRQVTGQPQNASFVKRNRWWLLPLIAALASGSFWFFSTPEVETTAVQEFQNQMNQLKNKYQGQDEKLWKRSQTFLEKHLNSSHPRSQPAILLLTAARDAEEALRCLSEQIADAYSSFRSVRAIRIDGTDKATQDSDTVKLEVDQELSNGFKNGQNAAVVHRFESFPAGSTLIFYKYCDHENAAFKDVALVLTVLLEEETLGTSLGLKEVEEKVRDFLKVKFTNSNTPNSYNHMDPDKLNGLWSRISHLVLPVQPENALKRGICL
Chain of Alpha-bungarotoxin (Bungarus multicinctus) (P60615 whole entry, looked up): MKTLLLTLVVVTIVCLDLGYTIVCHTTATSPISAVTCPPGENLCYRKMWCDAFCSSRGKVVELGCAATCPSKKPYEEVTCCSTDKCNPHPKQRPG
Chain of Fibroblast growth factor 10 (Homo sapiens) (O15520 whole entry, looked up): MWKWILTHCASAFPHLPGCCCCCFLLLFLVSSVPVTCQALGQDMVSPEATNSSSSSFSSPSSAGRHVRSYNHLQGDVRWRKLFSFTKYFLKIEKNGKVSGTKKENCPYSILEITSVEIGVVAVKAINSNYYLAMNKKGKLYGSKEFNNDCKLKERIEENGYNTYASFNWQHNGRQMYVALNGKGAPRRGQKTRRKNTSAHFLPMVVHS

Regarding `O=C1c2ccccc2[C@@]2(Cc3ccccc3N(CCN3CCOCC3)C2=O)[C@H](c2ccc(CO)cc2)N1Cc1ccccc1`, the composite z-score was 0.878 in test [1]; -0.0074 in [2]; 0.278 in test [3]; -0.667 in [5]; -1.23 in [6]; -1.17 in test [7]. In addition, the composite z-score was -0.267 in test [8]; -0.391 in test [9]; 0.819 in test [10]; -0.22 in [11]; -0.976 in test [13]; -0.211 in test [14]. The composite z-score in test [15] was -0.11; in test [16], -0.128; in [17], -0.0709; in test [18] it was -0.5; in test [19], 1.01; in test [20], 0.175. The z-score in [4] was -0.765 (inactive); in test [12] it was -0.446.
For the compound `COC(=O)[C@@]1(Cc2ccc(F)cc2)[C@H]2c3cc(C(=O)N(C)C)n(CC4CC4)c3C[C@H]2CN1C(=O)c1ccccc1`, the composite z-score in test [1] is -0.0199; in [2] it was 2.38; in test [3] it was 1.41; in [5], 1.4; in test [6], 1.31; in [7], 0.463. Also, the composite z-score in [8] is 1.18; in test [9] it was -0.637; in test [10], 0.14; in test [11] it was 1.45; in test [13], 0.0265; in test [14], 2.21. For the same compound, the composite z-score in test [15] turned out to be 1.39; in test [16] it was 1.05; in test [17], 1.38; in test [18] it was 0.816; in test [19] it was 0.156; in test [20] it was 1.69. Besides, the z-score was -1.59 (inactive) in [4] and -1.14 in [12].
With `O=C1c2ccccc2[C@](Cc2ccccc2I)(C(=O)NC2CC2)[C@H](c2ccc(CO)cc2)N1Cc1ccccc1`, the composite z-score in test [1] was 0.701; in test [2], -0.145; in test [3], 0.693; in [5], 0.409; in test [6], -0.0685; in test [7], -0.375. Also, the composite z-score is -0.117 in test [8]; -0.112 in test [9]; 0.0183 in [10]; 0.742 in [11]; -0.346 in test [13]; 0.438 in test [14]. Moreover, the composite z-score is 0.0099 in test [15]; -0.101 in test [16]; 0.234 in test [17]; 0.099 in [18]; 0.711 in test [19]; 0.832 in [20]. Also, the z-score in test [4] is -0.0921 (inactive); in test [12], -0.701.
As for `C=CCN1C(=O)[C@@]2(O[C@@H](CCO)[C@H]([Si](C)(C)c3ccc(OC)cc3)[C@H]2C)c2cc(NC(=O)c3ccc(OC)cc3)ccc21`, the composite z-score in test [1] was 0.45; in [2], -0.138; in test [3], -0.46; in [5], 1.09; in test [6], 0.587; in test [7], 0.424. Also, the composite z-score in test [8] was 0.722; in test [9], 0.532; in test [10], 1.32; in test [11], -0.747; in test [13], 0.629; in test [14], -0.178. In addition, the composite z-score in [15] is 0.678; in test [16], -0.199; in test [17] it was 0.0062; in [18] it was 0.141; in test [19] it was -0.419; in test [20], 0.565. Further, the z-score was -0.491 (inactive) in [4] and -4.9 in [12].
As for `CCOC(=O)C1=CCC(c2ccccc2)N(S(=O)(=O)CC[Si](C)(C)C)C1` (stereo not given), the composite z-score in [1] was -0.285; in test [2], -0.264; in [3] it was -0.534; in [5], -0.887; in [6], -0.157; in test [7], -0.458. The composite z-score in [8] was -0.736; in [9] it was -0.214; in test [10], 1.24; in [11], -0.312; in [13] it was -0.262; in test [14], -0.0436. Also, the composite z-score was 0.0045 in test [15]; -0.208 in [16]; -0.262 in test [17]; -0.338 in test [18]; -0.28 in test [19]; 0.115 in [20]. For the same compound, the z-score in test [4] was 0.191 (inactive); in test [12], -0.327.
On to `O=C1c2ccccc2[C@@]2(Cc3ccccc3N(CC(F)(F)F)C2=O)[C@H](c2ccc(CO)cc2)N1Cc1ccccc1Cl`, for which the composite z-score was 0.0888 in test [1]; -0.237 in test [2]; -0.524 in test [3]; 0.466 in test [5]; 0.612 in test [6]; 0.509 in test [7]. The composite z-score in test [8] is 0.725; in test [9], 0.558; in test [10], 0.531; in test [11], 0.265; in test [13], 0.547; in test [14], -0.146. The composite z-score in test [15] was -0.684; in test [16], -0.166; in [17], -0.17; in test [18] it was -0.282; in test [19], 0.156; in test [20] it was 0.287. The z-score in [4] is -0.311 (inactive); in test [12] it was 0.078.
